Measured values as given in PubChem BioAssay (NCATS).
Results filed as inconclusive are left out. Activity calls are given as the source filed them. Calls follow the shape of the dose curve; as a rule, active = well fitted curve in the direction sought with a large enough effect; inconclusive = small, poorly fitted or top-dose-only effect, or another doubt; inactive = no such curve, though single readings can be large or run the other way.

test: Cytometric Cell-Based qHTS for Inhibitors of the mTORC1 Signaling Pathway in MEF (Tsc2-/-, p53-/-) Cells (AID 2660); settings: mTORC1 pathway cytometry; series mostly up to 38.3 µM; activity change, negative = inhibition: at the top concentration;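 also: Tsc2 and p53 null MEFs carrying empty vector with compound for 24 h; percent of cells above a phospho-rpS6 to PI ratio cutoff in each well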
Text: NIH Molecular Libraries Probe Production Centers Network [MLPCN]
NIH Chemical Genomics Center [NCGC]
Assay Submitter (PI): Blenis, John; Hoffman, Greg; Harvard University
NCGC Assay Overview: The mammalian target of rapamycin (mTOR) is an intracellular serine/threonine kinase Aberrant regulation of mTOR signaling plays a causative role in a number of human diseases, including cancer, benign tumors such as lymphangioleiomyomatosis (LAM) and Tuberous Sclerosis Complex (TSC), and metabolic diseases such as diabetes and obesity. This project aims to identify inhibitors of ribosomal protein S6 (rpS6) phosphorylation. The phosphorylation of rpS6 is a key event downstream of mTOR activation. The assay uses a phospho-specific antibody of phospho-rpS6 to detect inhibitors of mTOR activation. Mutations in the Tsc1 and Tsc2 genes are the underlying genetic lesions responsible for TSC, causing constitutive activation of the mTORC1 pathway and leading to profound effects on cell metabolism. Aberrant metabolism in cancer has recently received significant attention as a target to develop therapeutic agents in the treatment of cancer.1 As Tsc2-/- cells have lost the ability to respond to energy and growth factor deprivation, these cells are unable to properly down regulate cellular biosynthetic processes in response to metabolic stress, and are thus extremely sensitive to glucose deprivation-induced death.2 A central goal of this project is to explore the unique cell survival and metabolic properties of cells with Tsc1 or Tsc2 by screening for compounds that selectively target the Tsc2-/- MEFs by screening both Tsc2-/- and WT MEF cell lines. We hope to better understand these aspects of TSC physiology in order to exploit them for therapeutic benefit.
NCGC Acumen Assay Protocol Summary:
For quantitative high throughput analysis of mTORC1 signaling, we developed a cell-based assay for immuno-fluorescence based detection of rpS6 phosphorylation on the Acumen Explorer that will be used a platform for the primary small molecule screen. Mouse embryonic fibroblasts (MEFs) are cultured in 1536-well plates using DMEM + 10% FBS. Twenty-four hrs after plating, test compounds (solubilized in DMSO) are delivered and incubated with the cells for 24 hrs at 37 degree Celsius. Following the incubation, media with compound is aspirated and the cells are fixed in 4% paraformaldehyde (PFA) containing PBS + 0.2% TX-100. Next, PFA is aspirated, cells are washed two times with PBS plus 0.2% TX-100 and the cells are blocked for 1 hr at room temperature (blocking buffer: LiCOR Blocking Buffer plus 0.2% TX-100). This is followed by aspiration and staining with Alexa-488 conjugated-phospho-rpS6 Ser235/236 antibody for 2 hours at room temperature (Cell Signaling Technology # 4803, 1:50 dilution in blocking buffer). Cells are washed two times with PBS plus 0.2% TX-100, and stained with 10 uM propidium iodide (PI) for 20-25 minutes for cell number measurement (1:500 dilution of Hoescht staining is also added for IN Cell imaging). The plates are scanned on the Acumen Explorer laser scanning instrument (TTP Labtech) using the 488nm laser for simultaneous excitation of the Alexa-488 and PI. The fluorescence emission from the Alexa-488 conjugated rpS6 phospho-235/236 antibody staining is selected using a […] band pass filter. Fluorescence emission from the PI stain is selected using a 575-640 nm band pass filter. The normalized phospho-S6 staining is calculated as the ratio of the integrated Alexa 488 intensity divided by the integrated PI intensity for the single concentration rapamycin control (7.5 nM) and DMSO columns. […] Inhibition of the pathway is defined based on the normalized phospho-S6 intensity in rapamycin treated cells. […]

Structure (SMILES) | activity change, negative = inhibition
Nc1nc2c(ncn2COC(CO)CO)c(=O)[nH]1 | 9.7% (inactive)
CCc1cccc2c3c([nH]c12)C(CC)(CC(=O)O)OCC3 (stereo not given) | -10.1% (inactive)
CCC1(C)CC(=O)NC1=O (stereo not given) | 0.383% (inactive)
Cn1cnc2c1c(=O)[nH]c(=O)n2C | 7.3% (inactive)
Cc1cc(C(C)(C)C)c(O)c(C)c1CC1=NCCN1 | -24.5% (inactive)
O=C1N(c2ccccc2)c2ccccc2C1(Cc1ccncc1)Cc1ccncc1 | 4.68% (inactive)
NCCCCCC(=O)O | -0.714% (inactive)
COc1cc2nc(N3CCN(C(=O)C4COc5ccccc5O4)CC3)nc(N)c2cc1OC (stereo not given) | 0.765% (inactive)
Nc1nnc(-c2cccc(Cl)c2Cl)c(N)n1 | 1.67% (inactive)
Cn1c(=O)c2c(ncn2C)n(C)c1=O | -3.43% (inactive)
CC(COc1ccccc1)N(CCCl)Cc1ccccc1 (stereo not given) | -1.44% (inactive)
COc1cc2nc(N(C)CCCNC(=O)C3CCCO3)nc(N)c2cc1OC (stereo not given) | 4.13% (inactive)
COc1nc(C)nc(Cl)c1NC1=NCCN1 | 15.4% (inactive)
NS(=O)(=O)c1cc2c(cc1Cl)NCNS2(=O)=O | 4.33% (inactive)
CC(C(=O)O)c1cccc(C(=O)c2ccccc2)c1 (stereo not given) | 5.63% (inactive)
COc1cc2nc(N3CCN(C(=O)c4ccco4)CC3)nc(N)c2cc1OC | -23.7% (inactive)
CC[N+](CC)(CC)CCOc1cccc(OCC[N+](CC)(CC)CC)c1OCC[N+](CC)(CC)CC | 5.2% (inactive)
CCOC(=O)c1ncn2c1CN(C)C(=O)c1cc(F)ccc1-2 | -1.06% (inactive)
CN1CCN2c3ccccc3Cc3ccccc3C2C1 (stereo not given) | 8.42% (inactive)
COc1cc2c(c(OC)c1OC)-c1ccc(OC)c(=O)cc1[C@@H](NC(C)=O)CC2 | -16.2% (inactive)

Structure (SMILES) | activity change, negative = inhibition
CC#C[C@]1(O)CC[C@H]2[C@@H]3CCC4=CC(=O)CCC4=C3[C@@H](c3ccc(N(C)C)cc3)C[C@@]21C | -3.8% (inactive)
CC(CCc1ccc(O)cc1)NCCc1ccc(O)c(O)c1 (stereo not given) | -22.2% (inactive)
CN1C(C(=O)Nc2ccccn2)=C(O)c2ccccc2S1(=O)=O | 3.55% (inactive)
COc1ccc(CCN(C)CCCC(C#N)(c2ccc(OC)c(OC)c2)C(C)C)cc1OC (stereo not given) | -3.29% (inactive)
Cc1ccccc1N1C(=O)c2cc(S(N)(=O)=O)c(Cl)cc2NC1C (stereo not given) | -1.37% (inactive)
O=C1c2c(O)ccc(O)c2C(=O)c2c(NCCNCCO)ccc(NCCNCCO)c21 | -21% (inactive)
Cc1cn([C@H]2C[C@H](N=[N+]=[N-])[C@@H](CO)O2)c(=O)[nH]c1=O | -0.252% (inactive)
Clc1ccc(C(c2ccccc2Cl)C(Cl)Cl)cc1 (stereo not given) | -0.0494% (inactive)
Cc1cnc(C(=O)NCCc2ccc(S(=O)(=O)NC(=O)NC3CCCCC3)cc2)cn1 | 7.33% (inactive)
CC1COc2c(N3CCN(C)CC3)c(F)cc3c(=O)c(C(=O)O)cn1c23 (stereo not given) | -0.642% (inactive)
NC(CO)C(=O)NNCc1ccc(O)c(O)c1O (stereo not given) | -6.82% (inactive)
O=c1c(O)c(-c2ccc(O)c(O)c2)oc2cc(O)cc(O)c12 | -7.24% (inactive)
CCN1CCCC1CNC(=O)c1cc(S(=O)(=O)CC)c(N)cc1OC (stereo not given) | 12.1% (inactive)
O=c1[nH]cc(F)c(=O)[nH]1 | -2.05% (inactive)
NC(=O)OCC(COC(N)=O)c1ccccc1 | 4.5% (inactive)
CCOC(=O)C(C)(C)Oc1ccc(Cl)cc1 | 4.92% (inactive)
Cn1ccc2cc3c(cc21)CCN3C(=O)Nc1cccnc1 | 2.1% (inactive)
Clc1ccc2nsnc2c1NC1=NCCN1 | 1.67% (inactive)
COc1ccc(C2CNC(=O)C2)cc1OC1CCCC1 (stereo not given) | 14% (inactive)
Cc1cn([C@H]2C=C[C@@H](CO)O2)c(=O)[nH]c1=O | 3.24% (inactive)
